# Measured values: PubChem BioAssay (NCI)
# Compounds without any hit were thinned out: in the full panel of roughly 79,000, 15% have a hit. Values without a mark were called inactive. Calls of active or inactive are those of the source. Cut-off read from the data, not from the text of the source: active = growth inhibition above about 70%; inactive = the rest.
# How the values were obtained:
# [1] = NCI Yeast Anticancer Drug Screen. Data for the rad50 strain (AID 155);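 note: 0% = growth of vehicle-only cultures of the same strain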; details: S. cerevisiae rad50 strain growth inhibition, stronger effect = higher value
# Outline: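 Genetically altered yeast (DNA repair pathway); compound treatment; growth inhibition vs vehicle ctrl.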
# [2] = NCI Yeast Anticancer Drug Screen. Data for the mec2-1 strain (AID 157); details: S. cerevisiae mec2-1 strain, stronger effect = higher value
# Outline: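 Mutant yeast (mec2-1) grown with compound; growth inhibition relative to vehicle control reported.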
# [3] = NCI Yeast Anticancer Drug Screen. Data for the sgs1 mgt1 strain (AID 161);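 note: 0% = growth of cultures given vehicle only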; details: S. cerevisiae sgs1 mgt1 strain, stronger effect = higher value
# Outline: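 This yeast growth screen uses a strain with defined DNA-repair lesions; compound-treated growth is compared with vehicle-treated growth.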
# [4] = NCI Yeast Anticancer Drug Screen. Data for the cln2 rad14 strain (AID 165);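 note: 0% = growth equal to vehicle treated cultures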; details: S. cerevisiae cln2 rad14 strain, stronger effect = higher value
# Outline: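 Readout is yeast growth inhibition versus vehicle-treated controls, using a strain with cln2 and rad14 alterations exposed to compound.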
# [5] = NCI Yeast Anticancer Drug Screen. Data for the bub3 strain (AID 167); details: S. cerevisiae bub3 mutant strain, stronger effect = higher value
# Outline: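 Yeast carrying a defined mutation is treated with each compound, and growth is compared with that of vehicle-exposed cells to give inhibition.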
# [6] = NCI Yeast Anticancer Drug Screen. Data for the mlh1 rad18 strain (AID 175); details: S. cerevisiae mlh1 rad18 strain growth inhibition, stronger effect = higher value
# Outline: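 Genetically defined yeast (DNA repair-deficient) exposed to compounds; growth inhibition determined relative to vehicle.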
# [7] = at 5.0 µM (retest, dose inferred, filed as 0.5)
# [8] = at 50.0 µM (retest, dose inferred, filed as 5.0)
Compound,"growth inhibition [1, 7]","growth inhibition [1, 8]",growth inhibition ([1]; at 50.0 µM),"growth inhibition [2, 7] [%]","growth inhibition [2, 8]",growth inhibition ([2]; at 50.0 µM),"growth inhibition [3, 7] [%]","growth inhibition [3, 8]",growth inhibition ([3]; at 50.0 µM),"growth inhibition [4, 7]","growth inhibition [4, 8]",growth inhibition ([4]; at 50.0 µM),"growth inhibition [5, 7] [%]","growth inhibition [5, 8]",growth inhibition ([5]; at 50.0 µM),"growth inhibition [6, 7]","growth inhibition [6, 8]",growth inhibition ([6]; at 50.0 µM)
CCN(CC)CCN1C(=O)c2c(c3c4cccc(Cl)c4n(C4OC(CO)C(OC)C(O)C4O)c3c3[nH]c4c(Cl)cccc4c23)C1=O (centres undefined),88% (active),97% (active),84% (active),56,98% (active),87.3% (active),21,96% (active),90.5% (active),67%,90% (active),89.5% (active),43,97% (active),89.2% (active),76% (active),97% (active),91% (active)
O[C@H]1[C@H]2c3cc4c(cc3CN3CCC(=C[C@@H]1O)[C@H]23)OCO4,13%,98% (active),91.5% (active),19,99% (active),93.6% (active),23,98% (active),93.2% (active),77% (active),98% (active),90.7% (active),0,98% (active),91.2% (active),26%,99% (active),92.2% (active)
O=C1c2c(O)ccc(O)c2C(=O)c2c(O)ccc(O)c21,-23%,22%,21.4%,1,-12%,18.2%,-12,10%,12.3%,-10%,-2%,41%,-14,8%,16.5%,8%,-2%,4.25%
N#Cc1cc2cccn2c2c1cnn2-c1ccccc1,-6%,-5%,19%,8,4%,-6.8%,-1,-11%,-1.5%,3%,7%,9.65%,6,5%,-46.9%,-10%,12%,-2.95%
CC(C)N(C(=O)c1ccc(Cl)c(Cl)c1)C(C)C,-15%,-14%,-0.55%,-14,4%,10.8%,-1,0%,15.1%,29%,-26%,13.4%,6,-25%,9.2%,-12%,0%,-5.65%
Cc1cccc(C)c1N1C(=O)C2Nc3ccccc3SC2C1=O (centres undefined),7%,93% (active),98.5% (active),-1,94% (active),98.7% (active),3,96% (active),98.4% (active),2%,90% (active),95.8% (active),1,94% (active),98.3% (active),11%,95% (active),98.5% (active)
COc1cc(OC)c(SSCCCCS(=O)O)c(OC)c1,0%,14%,10.6%,1,44%,21.5%,11,55%,41.5%,-13%,25%,44.7%,7,63%,-26.2%,1%,36%,40.8%
C[CH2][Ge]([CH2]C)([CH2]C)[O]C(=O)C([O][Ge]([CH2]C)([CH2]C)[CH2]C)c1ccccc1 (centres undefined),15%,15%,91.2% (active),6,6%,93% (active),13,13%,91.3% (active),15%,15%,89.5% (active),5,5%,90.6% (active),23%,23%,89.5% (active)
COc1ccc(C(SCC(N)C(=O)O)(c2ccc(OC)cc2)c2ccc(OC)cc2)cc1 (centres undefined),-11%,97% (active),94.7% (active),-7,99% (active),96.3% (active),-4,99% (active),96.3% (active),-7%,98% (active),94.7% (active),15,98% (active),96.5% (active),-6%,98% (active),96% (active)
O=C(/C=C/c1ccccc1)C1(c2ccccc2)CC1,-125%,-56%,79.8% (active),-51,-42%,60.9%,-53,-2%,68.9%,-55%,-34%,-21.4%,-58,39%,44.5%,-115%,-93%,66.5%
CC1=C(C(=O)Nc2ccccc2)C(c2cccc([N+](=O)[O-])c2)C(C(=O)Nc2ccccc2)=C(C)N1,4%,30%,-7.95%,1,63%,26.1%,4,30%,19.1%,-2%,24%,4.75%,6,75% (active),35.4%,-7%,24%,18.9%
CCCCCc1ccc2cc(C(=O)O)[nH]c2c1,4%,59%,96.7% (active),3,72% (active),95.6% (active),-4,59%,95% (active),-1%,59%,97.8% (active),1,47%,97.2% (active),3%,51%,98.2% (active)
OC(Cc1ccccc1)(c1ccccc1)C(O)(Cc1ccccc1)c1ccccc1 (centres undefined),30%,79% (active),85.2% (active),20,54%,78.5% (active),0,52%,78.4% (active),13%,53%,85.7% (active),15,61%,74.5% (active),26%,76% (active),87.2% (active)
